Experimental data: the supplement of paper PMC8728848
The entries come from a sample that favours the strongest signals as a whole.

What was measured:
Assay in all cases: glycan array binding signal (z-score within array); higher = stronger binding
Conditions in all cases: glycan notation: IUPAC condensed, linker removed
[1] = biological target: Gal(b1-4)GlcNAc(b1-3)Gal(b1-4)GlcNAc(b1-3)Gal(b1-4)GlcNAc(b1-3)Gal(b1-4)GlcNAc(b1-3)Gal(b1-4)GlcNAc(b1-3)Gal(b1-4)GlcNAc(b1-2)Man(a1-3)[Gal(b1-4)GlcNAc(b1-3)Gal(b1-4)GlcNAc(b1-3)Gal(b1-4)GlcNAc(b1-3)Gal(b1-4)GlcNAc(b1-3)Gal(b1-4)GlcNAc(b1-3)Gal(b1-4)GlcNAc(b1-2)Man(a1-6)]Man(b1-4)GlcNAc(b1-4)GlcNAc
In short: (§1)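 Arrays were curated from the Consortium for Functional Glycomics database, 3228 in total, and kept only where the protein sequence was available. Binding is expressed as a within-array Z-score. This score was averaged across arrays of the same protein sequence at different concentrations or buffers and across linkers, and negative values can be read as non-binding.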

[2] = biological target: Gal(b1-4)GlcNAc(b1-3)[GlcNAc(b1-6)]Gal(b1-4)GlcNAc
In short: as §1

[3] = biological target: Gal(b1-4)GlcNAc(b1-6)Gal(b1-4)GlcNAc
In short: as §1

[4] = biological target: Gal(b1-4)GlcNAc(b1-6)[Gal(b1-4)GlcNAc(b1-3)]GalNAc
In short: as §1

[5] = biological target: Gal3S(b1-3)GlcNAc
In short: as §1

[6] = biological target: Gal3S(b1-4)Glc
In short: as §1

[7] = biological target: Gal3S(b1-4)GlcNAc6S
In short: as §1

[8] = biological target: Gal6S(b1-4)Glc6S
In short: as §1

[9] = biological target: GalNAc(a1-3)GalNAc(a1-3)Gal(a1-4)Gal(b1-4)GlcNAc
In short: as §1

[10] = biological target: GalNAc(b1-3)Gal(a1-4)Gal(b1-4)GlcNAc(b1-3)Gal(b1-4)Glc
In short: as §1

[11] = biological target: GlcNAc(b1-2)[GlcNAc(b1-4)]Man(a1-3)[GlcNAc(b1-2)Man(a1-6)]Man(b1-4)GlcNAc(b1-4)GlcNAc
In short: as §1

[12] = biological target: GlcNAc(b1-3)Gal
In short: as §1

[13] = biological target: GlcNAc(b1-3)Gal(b1-4)GlcNAc(b1-3)Gal(b1-4)GlcNAc(b1-3)Gal(b1-4)GlcNAc(b1-3)Gal(b1-4)GlcNAc(b1-2)[GlcNAc(b1-3)Gal(b1-4)GlcNAc(b1-3)Gal(b1-4)GlcNAc(b1-3)Gal(b1-4)GlcNAc(b1-3)Gal(b1-4)GlcNAc(b1-6)]Man(a1-6)[GlcNAc(b1-3)Gal(b1-4)GlcNAc(b1-3)Gal(b1-4)GlcNAc(b1-3)Gal(b1-4)GlcNAc(b1-3)Gal(b1-4)GlcNAc(b1-2)Man(a1-3)]Man(b1-4)GlcNAc(b1-4)[Fuc(a1-6)]GlcNAc
In short: as §1

[14] = biological target: Kdn(a2-3)Gal(b1-4)Glc
In short: as §1

[15] = biological target: Man(a1-2)Man(a1-3)[Man(a1-2)Man(a1-6)]Man(a1-6)[Man(a1-2)Man(a1-2)Man(a1-3)]Man
In short: as §1

[16] = biological target: Man(a1-2)Man(a1-6)[Man(a1-3)]Man(a1-6)[Man(a1-2)Man(a1-2)Man(a1-3)]Man(b1-4)GlcNAc(b1-4)GlcNAc
In short: as §1

[17] = biological target: Man(a1-3)[Man(a1-6)]Man(a1-6)[Man(a1-2)Man(a1-3)]Man(b1-4)GlcNAc(b1-4)GlcNAc
In short: as §1

[18] = biological target: Neu5Ac(a2-3)Gal(b1-3)GlcNAc(b1-3)Gal(b1-4)GlcNAc
In short: as §1

[19] = biological target: Neu5Ac(a2-3)Gal(b1-4)GlcNAc(b1-3)Gal(b1-4)GlcNAc(b1-3)Gal(b1-4)GlcNAc
In short: as §1

[20] = biological target: Neu5Ac(a2-3)Gal(b1-4)GlcNAc(b1-3)GalNAc
In short: as §1

[21] = biological target: Neu5Ac(a2-3)[GalNAc(b1-4)]Gal(b1-4)Glc
In short: as §1

[22] = biological target: Neu5Ac(a2-6)Gal(b1-4)GlcNAc(b1-2)Man(a1-3)[GlcNAc(b1-2)Man(b1-4)GlcNAc(b1-2)Man(a1-6)]Man(b1-4)GlcNAc(b1-4)GlcNAc
In short: as §1

[23] = biological target: Neu5Ac(a2-6)Gal(b1-4)GlcNAc(b1-2)Man(a1-3)[Neu5Ac(a2-3)Gal(b1-4)GlcNAc(b1-2)Man(a1-6)]Man(b1-4)GlcNAc(b1-4)GlcNAc
In short: as §1

[24] = biological target: Neu5Ac(a2-6)Gal(b1-4)GlcNAc(b1-2)Man(a1-6)[GlcNAc(b1-2)Man(a1-3)]Man(b1-4)GlcNAc(b1-4)GlcNAc
In short: as §1

[25] = biological target: Neu5Ac(a2-6)Gal(b1-4)GlcNAc(b1-3)Gal(b1-4)GlcNAc(b1-2)Man(a1-3)[Neu5Ac(a2-6)Gal(b1-4)GlcNAc(b1-3)Gal(b1-4)GlcNAc(b1-2)Man(a1-6)]GalNAc
In short: as §1

[26] = biological target: Neu5Ac(a2-6)GalNAc(b1-4)GlcNAc6S
In short: as §1

[27] = biological target: Neu5Ac(a2-6)GlcNAc(b1-4)GlcNAc(b1-4)GlcNAc
In short: as §1

[28] = biological target: Neu5Gc(a2-8)Neu5Gc(a2-3)Gal(b1-4)GlcNAc(b1-3)Gal(b1-4)GlcNAc
In short: as §1

B1: Gal 9 (Homo sapiens), O00182 (protein)
chain: MAFSGSQAPYLSPAVPFSGTIQGGLQDGLQITVNGTVLSSSGTRFAVNFQTGFSGNDIAFHFNPRFEDGGYVVCNTRQNGSWGPEERKTHMPFQKGMPFDLCFLVQSSDFKVMVNGILFVQYFHRVPFHRVDTISVNGSVQLSYISFQNPRTVPVQPAFSTVPFSQPVCFPPRPRGRRQKPPGVWPANPAPITQTVIHTVQSAPGQMFSTPAIPPMMYPHPAYPMPFITTILGGLYPSKSILLSGTVLPSAQRFHINLCSGNHIAFHLNPRFDENAVVRNTQIDNSWGSEERSLPRKMPFVRGQSFSVWILCEAHCLKVAVDGQHLFEYYHRLRNLPTINRLEVGGDIQLTHVQT
glycan array binding signal (z-score) [1]: 9.39
glycan array binding signal (z-score) [2]: 0.555
glycan array binding signal (z-score) [3]: -0.17
glycan array binding signal (z-score) [4]: -0.275
glycan array binding signal (z-score) [5]: 0.996
glycan array binding signal (z-score) [6]: -0.132
glycan array binding signal (z-score) [7]: 4.06
glycan array binding signal (z-score) [8]: -0.299
glycan array binding signal (z-score) [9]: 0.672
glycan array binding signal (z-score) [10]: -0.036
glycan array binding signal (z-score) [11]: -0.323
glycan array binding signal (z-score) [12]: -0.323
glycan array binding signal (z-score) [13]: 2.32
glycan array binding signal (z-score) [14]: -0.315
glycan array binding signal (z-score) [15]: -0.311
glycan array binding signal (z-score) [16]: -0.321
glycan array binding signal (z-score) [17]: -0.263
glycan array binding signal (z-score) [18]: 0.431
glycan array binding signal (z-score) [19]: 0.554
glycan array binding signal (z-score) [20]: -0.265
glycan array binding signal (z-score) [21]: -0.302
glycan array binding signal (z-score) [22]: 0.913
glycan array binding signal (z-score) [23]: -0.259
glycan array binding signal (z-score) [24]: -0.323
glycan array binding signal (z-score) [25]: 5.41
glycan array binding signal (z-score) [26]: -0.291
glycan array binding signal (z-score) [27]: -0.318
glycan array binding signal (z-score) [28]: -0.282
